# Experimental data from PubChem BioAssay (NCI).
# The panel holds about 83,000 compounds, 20% with a hit somewhere; the sample as a whole holds those more often.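 How to read the values: 0–100, growth inhibition (40 = 60% inhibited); 0, no net growth; -100 to 0, cell death (-40 = 40% of starting cells died; -100 = all dead).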 Values without a mark were called inactive. Activity calls are given as the source filed them. How the source made its calls: active means growth percent below 10; inactive means the rest.
# System: HL-60(TB) leukemia
# Test: NCI-60 one-dose screen, 48 h (100 = growth as untreated, 0 = no growth, -100 = all killed)
# Settings: 10 µM unless noted
row,Structure (SMILES),growth
1,N#C/C(=C\c1cccc2cnccc12)N1N=NC2C=CC=CC21 (centres undefined),8.65% (active)
2,COc1ccc(Cl)cc1NC(=O)c1cc2c([nH]1)-c1nc(N)sc1CCC2,56.9%
3,CO[C@]12C=C/C(=C(/C(=O)OCc3cccnc3)C(=O)CCCCCCCC[C@]3(OC)C=C/C(=C(/C(=O)OCc4cccnc4)C(=O)CCCCCCCC1)O3)O2,-29.3% (active)
4,COc1ccc(-c2nnc3c4[nH]cnc4ncn23)c(OC)c1,12.8%
5,COc1cccc(N=Nc2cccc(OC)c2)c1,66.9%
6,Cc1c2c(c(C)c3c1oc1cc(O)ccc13)C(=O)N(CCN1CCCCC1)C2=O,99.3%
7,Cn1cc(-c2csc(-c3cn(C)c4ncccc34)n2)c2cccnc21,95.2%
8,CCc1ccc(/C(C#N)=C/C=C/c2ccccc2)cc1,-1.39% (active)
9,COc1ccc(-c2nc3sccn3c2-c2ccnc(S(C)(=O)=O)n2)cc1,55.4%
10,COC(=O)c1cccc([N+](=O)[O-])c1,121%
11,CN(C)CCOc1nc2c3cccnc3cc(-c3cccc(Cl)c3)c2c2ncccc12,-20.4% (active)
12,Cn1c([N+](=O)[O-])cnc1/C=C1\Oc2ccc(Br)cc2C1=O,-12% (active)
13,Cc1cccc2c(=O)c3c(sc12)c(NCCN)nc1ccccc13,-62.7% (active)
14,CC(=O)c1sc2c(c1OC(=O)c1ccc(Cl)cc1Cl)c(=O)n(-c1ccccc1)c(=S)n2-c1ccccc1,-31.9% (active)
